High-throughput results as filed in PubChem BioAssay.
LMNA splice mod: changes lamin A minigene splicing in HeLa cells; HeLa LMNA splicing GFP/RFP minigene ratio, 48 h; Potency, µM (titrated, usually from 46.1 µM), for the others: at the top dose ratio change, negative = inhibition, usual class: inhibitors; 0.01% of 200,000 active; active means well fitted inhibition curve with a large enough effect in the signal ratio, with a control signal flat, not every such curve was filed as active; inconclusive means small, poorly fitted or top-dose-only effect, or effect the other way, or a change in a side signal; the % refers to the signal ratio; further: potency means the concentration at half of the fitted maximal effect
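S3 HeLa stable clones carrying a lamin A-EGFP splicing minigene plus DsRed2 were seeded at 600 cells/well in Opti-MEM with 2% FBS, pin-dosed and incubated 48 h at 37°C. Acumen cytometry (488 nm) gave the GFP/RFP total-intensity ratio.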
PNC assembly inh: blocks assembly of the perinucleolar compartment | PC3M PTB-GFP, PNC prevalence imaging, 16 h; stronger effect = lower value | activity change (PNC), negative = inhibition, % at 10 µM | 3.1% of 140,000 active;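 active means readout at or below -70, meaning at least 70% loss of cells showing the perinucleolar compartment, a nuclear body marking cancer cells; inconclusive means readout between -30 and a set limit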;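 further: plate controls were DMSO wells for no effect and camptothecin positive control wells for full effect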
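Read-out is percentage of cells bearing a perinucleolar compartment, from automated 20x imaging of fixed, Hoechst-stained PC3M PTB-GFP cells. Cells were seeded 4 h, then exposed 16 h to compound (23 nl of library stock) in duplicate plates.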
ALDH1A1 block: inhibitors of human aldehyde dehydrogenase 1A1 | P00352 | Purified ALDH1A1, NADH fluorescence, propionaldehyde substrate | Potency, µM (titrated, usually from 75.3 µM), for inactives: at the highest dose activity, negative = inhibition, actives largely listed as inhibitors | 7.3% of 220,000 active | AID 1030;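 further: potency means the concentration at half of the fitted maximal effect; plate controls were no enzyme wells and a reference inhibitor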
Luc counter: counter-screen: inhibitors of Kinase-Glo firefly luciferase; Kinase-Glo luciferase, ATP luminescence, 8 min; Potency, µM (doses to about 38.3 µM), for inactives: top-dose activity change, negative = inhibition, actives largely listed as inhibitors; 0.28% of 200,000 active; AID 1379; active means well fitted inhibition curve with a large enough effect; inconclusive means small, poorly fitted or top-dose-only effect; further: potency means the concentration at half of the fitted maximal effect; nearly all actives have a fitted effect of over 60% in size
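Inhibition of Kinase-Glo luciferase light generation was assessed at 10 uM ATP in pH 7.2 imidazole buffer, with luminescence measured after eight minutes at ambient temperature.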
HPGD block: blocks human HPGD enzyme activity | Potency, µM, for inactives: at the highest dose activity change, negative = inhibition, most hits filed as inhibitors | AID 894 | purified HPGD, NADH fluorescence kinetic, PGE2 substrate | P15428 | 4.3% of 150,000 active; further: potency means the concentration at half of the fitted maximal effect
Target sequence (P15428 whole entry, looked up): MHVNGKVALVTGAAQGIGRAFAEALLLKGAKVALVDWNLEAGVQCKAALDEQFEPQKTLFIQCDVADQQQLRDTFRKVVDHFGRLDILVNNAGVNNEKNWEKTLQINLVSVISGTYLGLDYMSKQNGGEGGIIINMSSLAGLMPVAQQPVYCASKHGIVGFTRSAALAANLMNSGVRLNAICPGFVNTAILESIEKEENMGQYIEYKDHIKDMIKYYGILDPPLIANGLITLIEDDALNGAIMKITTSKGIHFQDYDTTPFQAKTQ
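NADH formation kinetics: reaction with 30 uM PGE2 and 1 mM NAD+ (final), 20 nM enzyme, Tris-HCl pH 8 with Tween 20, after 15 min compound preincubation at room temperature. Fluorescence change, last versus first of five reads.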
An asterisk follows results filed as active; ? = inconclusive; . = no result shown; [ ] = dose if it differs, or a comment. In the library only some 10% were active in any assay of this set; here they are far more common. Unless noted, the call rests on the fitted dose curve; in most records, active means well fitted inhibition curve with a large enough effect (not every such curve was filed as active); inconclusive means small, poorly fitted or top-dose-only effect, or another doubt; inactive means no such curve, though single readings can be large or run the other way. Unless noted, on the % scale 0 is the no-effect control and ±100 the full control effect.

SMILES | LMNA splice mod | PNC assembly inh | ALDH1A1 block | Luc counter | HPGD block
COCC(C)n1c(C)cc(C(=O)COC(=O)C2=NN(c3ccccc3)C(=O)CC2)c1C (stereo not drawn) | 2.4%[46 µM] | . | 11.5% | 2.3% | .
CC(C)c1c(O)nc(SCC(=O)N2CCOCC2)[nH]c1=O | 11.8% | 6.6 | 7.3% | -1.1% | -9.1%
O=[N+]([O-])c1cc(F)c(N2CCOCC2)cc1N1CCCCC1 | 12.9% | 37.8 | 14.1µM* | -1.6% | -3.9%
COc1ccc(OC)c(NS(=O)(=O)c2ccc(SC)cc2)c1 | ? | 28.5 | 17.8µM* | -0.5% | -1.0%
O=C1/C(=C\c2ccco2)SC(=S)N1Cc1ccccc1 | ? | -9.3 | 14.1µM* | -1.4% | -21.4%
N#Cc1c(SCC(=O)O)nc(-c2ccccc2)c2c1CCCC2 | 7.1% | 30.4 | 17.8µM* | . | .
Nc1cc(-c2ccco2)no1 | 17.0% | -9.8 | 4.47µM* | -8.5% | -14.6%
COc1ccc(N2CCN(C(=O)c3c(C)oc4ncnc(N5CCCCC5)c34)CC2)cc1 | 5.9%[46 µM] | . | . | . | .
CCC(=O)N1c2ccccc2CC1C(=O)NCCc1ccc(OC)c(OC)c1 (stereo not drawn) | 0.8%[46 µM] | . | . | . | .
COc1ccccc1/C=C/C=N/N1CCN(c2ccccn2)CC1 | 1.7%[0.0737 µM] | 28.7 | ? | -1.2% | -4.4%
CCCCNC(=O)/C(=C\c1ccc([N+](=O)[O-])o1)NC(=O)c1ccccc1 | . | . | -13.7% | 4.1% | .
Cc1ccc(NC(=O)c2ccc(=O)n(CC(=O)Nc3ccccc3)n2)cc1 | 15.1%[46 µM] | . | . | . | .
O=S(=O)(O)[C@@H](CO)c1ccccc1 (tested in a mixture with another compound) | . | . | -7.9%[13.5 µM] | -5.8%[7.66 µM] | -3.7%
C=CCSc1nnnn1-c1ccc(OC)cc1 | -4.9% | 10.4 | 1.6% | -2.4% | 4.5%
CCOC(=O)c1sc(NC(=O)c2cccnc2)nc1C | 12.9% | -15.7 | -11.6% | -3.5% | -15.0%
C/C=C\C1=C(CO)C(=O)C2O[C@]2(CC=C(C)C)C1=O (stereo partly drawn) | . | . | -0.9%[13.5 µM] | . | .
CCC1=C2CC[C@H]3C(=O)NC(=O)[C@H]3[C@H]2[C@@]2(Cc3ccccc3)C(=NCc3ccccc3)OC(=O)N2C1=O | . | . | 1.1% | 0.8% | -8.8%
COc1ncc2nc(-c3ccc(F)cc3)c(=O)n(-c3ccccc3)c2n1 | -4.1% | . | ? | . | .
c1ccc(CCc2nn3c(-c4ccncc4)nnc3s2)cc1 | -3.7% | ? | 10µM* | -0.8% | 5.01µM*
Nc1nc2c(c(=O)[nH]1)N(C=O)[C@H](CNc1ccc(C(=O)N[C@@H](CCC(=O)O)C(=O)O)cc1)CN2 | ? | . | -2.0%[20.9 µM] | 2.3%[17.1 µM] | -12.2%
COC(=O)c1sc(=S)n(-c2cc(F)ccc2F)c1N | 7.5%[0.0737 µM] | 61.0 | 25.1µM* | -2.0% | 28.2µM*
COc1ccc(CC(=O)Nc2ccc(-c3nnc(-c4ccccc4)o3)cc2)cc1OC | 1.7% | -1.7 | 3.55µM* | -1.6% | ?
CCOc1ccc(N(C)C(=O)C2CCN(S(=O)(=O)c3c(C)noc3/C=C/c3ccc(C)cc3)CC2)cc1 | 5.7%[46 µM] | . | . | . | .
N#Cc1c(NC(=O)c2cc(-n3cnnc3)ccc2Cl)sc2c1CCCC2 | ? | 20.9 | 12.6µM* | 3.5% | -10.7%
CC(C)c1nnc(NC(=O)C2CCN(c3cnccn3)CC2)s1 | -20.5% | 23.8 | 31.6µM* | 6.1% | -5.1%
SMILES | LMNA splice mod | PNC assembly inh | ALDH1A1 block | Luc counter | HPGD block
COc1ccc(-n2c(C)cc(/C=C3/SC(=S)N(C)C3=O)c2C)cc1 | -12.8% | ? | 1µM* | -1.5% | -9.6%
COCCNC(=O)CCc1nc(-c2ccccc2)no1 | -12.2% | 29.7 | 2.1% | -1.8% | 15.8µM*
O=C(c1ccco1)N1CCC2(CC1)CN(c1ccccn1)C2 | . | . | ? | -5.8% | ?
CC1=NN(CCC#N)C(=O)/C1=C/c1ccc(N(C)C)cc1 | -2.4%[46 µM] | . | 7.94µM* | -13.7% | .
Cc1onc(-c2ccccc2)c1C(=O)N/N=C/c1cccc(O)c1 | ? | ? | -0.2% | 14.6% | 28.2µM*
CCOCCCNC(=O)/C(C#N)=C/c1ccc(Cl)c([N+](=O)[O-])c1 | ? | . | 10µM* | -0.6% | .
CCOc1cc(/C=N/n2cnnc2)ccc1OS(=O)(=O)c1ccc(C)cc1 | -2.2%[46 µM] | . | 22.4µM* | -0.5% | .
